Laboratory results: ChEMBL document CHEMBL3988442, “University of Dundee, Small-Polar-MMV Screening Library” (2021)

The molecules below were run against AMP-activated protein kinase, AMPK (Homo sapiens) (UniProt P54646+O43741+P54619+Q9UGJ0+Q9Y478+Q13131+Q9UGI9) (assay: AMP-dependent Kinase enzyme assay. An in vitro enzyme assay that detects ADP turnover that is directly proportional to AMPK activity. This uses naive AMPK that is activated during the assay with MK-8722). Details: 30 µM.
Assay type: functional
Set-up: scale not given: direction of the effect not stated beside the values

SMILES	Percent Effect [%]
c1ccn2c(C3CCCN3Cc3nc(C4CC4)no3)nnc2c1 (stereo not given)	2.28
CCc1ccc(CCn2cnc(C#N)n2)cc1	-0.907
CC(NC(=O)C(C)(C)C)c1cc(O)nc(-c2cccnc2)n1 (stereo not given)	6.37
CSCC(C)(O)CNS(=O)(=O)c1ccc(Br)cc1 (stereo not given)	-4.9
COc1ccccc1-c1cccc(C2CCCN(C3CCOCC3)C2)n1 (stereo not given)	-7.08
COc1nc2c(cc1C(=O)NC(C)Cc1cnccn1)CCC2 (stereo not given)	-1.98
O=C(c1cncc(NCC2COc3ccccc3C2)n1)N1CCCCC1 (stereo not given)	16.5
CN(C)S(=O)(=O)N1CCOC(c2cccc(-c3cncnc3)n2)C1 (stereo not given)	9.99
COCCN1CC(=O)N2CC[C@@H](O)C[C@H]2C1=O	-8.25
CN1CCCC1CCNC(=O)c1ccccc1-n1cc(CN)cn1 (stereo not given)	11.2
O=C(O)[C@H]1C[C@@H](C(=O)NCc2ccncc2)CN(Cc2ccccc2)C1	-3
CCNC(=O)[C@@H]1C[C@@H](N)CN1C(=O)c1cc2ccccc2[nH]1	8.12
CC(C)C(NC(=O)C1CC1)c1cc(O)nc(-c2cccnc2)n1 (stereo not given)	6.3
CC1CN(c2ccccc2Cl)C(=O)CN1C(=O)c1c[nH]c(=O)c(Cl)c1 (stereo not given)	5.06
CC(=O)c1ccc(-c2cnn(CC(=O)Nc3cc(C)nn3C)c2)nc1	0.263
COC(=O)c1ncccc1N1CCN(C(=O)CN2CCOCC2)CC1	5.94
Cc1ccc(S(=O)(=O)N2CCN(Cc3ccncc3)CC2)c(Cl)c1	-6.37
NC(=O)c1ccc(N2CCN(CCCc3cn[nH]c3)CC2)cc1	-7.64
CCN(C)C[C@@H]1CN(C(=O)c2cc(-c3ccc(F)cc3)n[nH]2)C[C@@H]1CO	9.6
Cc1cc(C(=O)NCCC(=O)N2CCCc3ccccc32)no1	-5.97

SMILES	Percent Effect [%]
O=C1CN(Cc2cn(CC3CCCN(C4CCSCC4)C3)nn2)CCN1 (stereo not given)	-8.48
CC(C)Cc1cc(C(=O)N2CCC(N3CCCC3)CC2)cc(O)n1	1.87
CN(C)C(=O)c1cncnc1-c1ccc(CNC(=O)C2CCCO2)cc1 (stereo not given)	-0.401
CN(C)C(=O)c1ccc2c(c1)nc(N1CC[C@H](O)C1)n2C	1.76
CCNc1cc2c(nn1)CCN(C(=O)c1ccc(-n3cccn3)nc1)C2	-5.94
CN(CCCO)C(=O)c1cc(COc2ccc3c(c2)CCCC3)on1	-1.01
CC(C)c1nc(CSc2nnc(C3CC3)n2CC(N)=O)no1	-5.73
CN(CCc1ccccn1)C(=O)Nc1cccnc1-n1cccn1	-3.54
COC(=O)CC1CCCCN1CC(=O)Nc1cc(F)ccc1F (stereo not given)	7.24
COc1cc(CCC(=O)N2CCC(c3cc4ncc(C)nc4[nH]3)C2)on1 (stereo not given)	-0.349
COc1cccc(CN(C)Cc2nc3cc(C)ccc3[nH]2)c1O	5.48
COc1ccccc1CNC(=O)C(C)N1CC(n2cc(C)cn2)C1 (stereo not given)	3.01
CCOc1cccc(CN(Cc2cnn(C)c2)CC(C)C)c1O	-9.84
CC(C)(C)c1noc(CCCC(=O)N2CCNC(=O)CC2)n1	-2.76
Cc1ncc(C(=O)NCCOc2ccccc2F)c(C)n1	-16.7
CCc1n[nH]c(C(=O)N2CCC3(CCCN(CCOC)C3=O)C2)c1C (stereo not given)	6.73
COc1ccc(NC(=O)c2cnc(C3CCN(C(C)=O)C3)nc2C)cc1 (stereo not given)	-1.66
NC(=O)NC1(C(=O)N2CCc3c(Cl)cccc3C2)CCCCC1	-3.74
CCCc1nc(NC2(COC)CCCC2)c2cnn(C)c2n1	7.33
Cc1csc(CCNC(=O)N2CCC(C(N)=O)CC2)n1	-10.8
